# Measurements from PubChem BioAssay (NCATS).
# Inconclusive results are not listed. Entries that show only a call come without a potency. The source made the active and inactive calls. Calls come from the whole dose curve; as a rule, active = well fitted inhibition curve with a large enough effect; inconclusive = small, poorly fitted or top-dose-only effect, or effect the other way; inactive = flat fitted curve, though single readings scatter.
# Target: ATP-dependent 6-phosphofructokinase (Trypanosoma brucei brucei) (UniProt O15648)
# Assay: qHTS Assay to Find Inhibitors of T. brucei phosphofructokinase: hit validation (AID 492961);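 note: luminescence reports ADP formed as PFK phosphorylates fructose-6-phosphate with ATP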
# Conditions: T. brucei PFK, ADP-Glo luminescence; series mostly up to 51.4 µM
# Summary of the method: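 ADP-Glo luminescence read-out of ADP formed by 1.25 nM PFK from 0.1 mM ATP and 0.5 mM F6P (TEA pH 8.0, 45 min, RT). Compounds titrated; activity normalized to no-enzyme and full-enzyme controls.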
# Chain of ATP-dependent 6-phosphofructokinase (Trypanosoma brucei brucei) (O15648 whole entry, looked up): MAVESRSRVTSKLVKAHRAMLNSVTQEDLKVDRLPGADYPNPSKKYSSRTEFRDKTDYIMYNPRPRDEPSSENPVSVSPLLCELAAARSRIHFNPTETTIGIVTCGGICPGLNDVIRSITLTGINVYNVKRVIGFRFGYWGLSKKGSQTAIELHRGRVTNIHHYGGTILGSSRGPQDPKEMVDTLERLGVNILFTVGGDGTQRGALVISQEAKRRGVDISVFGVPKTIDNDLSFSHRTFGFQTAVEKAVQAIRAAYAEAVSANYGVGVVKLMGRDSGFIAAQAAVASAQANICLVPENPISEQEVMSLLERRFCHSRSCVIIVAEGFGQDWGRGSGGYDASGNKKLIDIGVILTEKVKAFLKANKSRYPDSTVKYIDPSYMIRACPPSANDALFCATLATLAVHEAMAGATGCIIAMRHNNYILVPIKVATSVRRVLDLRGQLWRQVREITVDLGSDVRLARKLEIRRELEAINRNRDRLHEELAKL
row,Compound,Potency
1,O=C(O)CCn1c2c(c3ccccc31)C[C@H](NS(=O)(=O)c1ccc(F)cc1)CC2,inactive
2,NC(=O)N1c2ccccc2CC(=O)c2ccccc21,inactive
3,CNCC[C@H](Oc1cccc2ccccc12)c1cccs1,inactive
4,CCn1cc(C(=O)O)c(=O)c2cc(F)c(N3CCNCC3)nc21,inactive
5,CN1CCN(c2c(F)cc3c(=O)c(C(=O)O)cn4c3c2OCN4C)CC1,inactive
6,COc1ncnc(NS(=O)(=O)c2ccc(N)cc2)c1OC,inactive
7,Nc1ccc(S(=O)(=O)Nc2ccccn2)cc1,inactive
8,CCc1c2c(nc3ccc(OC(=O)N4CCC(N5CCCCC5)CC4)cc13)-c1cc3c(c(=O)n1C2)COC(=O)[C@]3(O)CC,inactive
9,COc1cnc(NS(=O)(=O)c2ccc(N)cc2)nc1,inactive
10,COc1cc(NS(=O)(=O)c2ccc(N)cc2)nc(OC)n1,inactive
11,CCCCCCNC(=O)n1cc(F)c(=O)[nH]c1=O,inactive
12,CC[C@H](C)C(=O)O[C@H]1C[C@@H](C)C=C2C=C[C@H](C)[C@H](CC[C@@H]3C[C@@H](O)CC(=O)O3)[C@H]21,inactive
13,CC1=NN(c2ccccc2)C(=O)C1,inactive
14,O=c1cc(O)c(Cl)c[nH]1,inactive
15,CC(C)OC(=O)C(C(=O)OC(C)C)=C1SC=CS1,inactive
16,Cc1cccc(N(C)C(=S)Oc2ccc3ccccc3c2)c1,inactive
17,CCCN[C@H]1CCc2nc(N)sc2C1,inactive
18,C1CCC(C(CC2CCCCN2)C2CCCCC2)CC1 (centres undefined),inactive
19,CC(C)(Sc1cc(C(C)(C)C)c(O)c(C(C)(C)C)c1)Sc1cc(C(C)(C)C)c(O)c(C(C)(C)C)c1,inactive
